The full list was thinned out, with hits kept by preference.
AMA1 RON2 block: qHTS for Inhibitors of AMA1-RON; Towards Development of Antimalarial Drug Lead: Primary Screen | AlphaScreen AMA1-biotinylated RON2 peptide binding | Potency, µM (doses to about 58.2 µM), for the others: at the highest dose activity change, negative = inhibition, most hits filed as inhibitors | Plasmodium falciparum AMA1 (3D7) - RON2 peptide interaction | 360,000 compounds, 0.2% hits; active = well fitted inhibition curve with a large enough effect; inconclusive = small, poorly fitted or top-dose-only effect; inactive = no such curve, though single readings can be large or run the other way;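 also: potency is read from the fitted curve at half-maximal effect; 0% = vehicle wells and -100% = peptide control; nearly all actives have a fitted effect of over 45% in size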
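AMA1 (3D7) with his tag at 25 nM final met compounds first, then biotinylated RON2 peptide at 25 nM; detection used donor plus acceptor beads, 10 µg/mL apiece, read by AlphaScreen after 30 min at room temperature.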
Marburg entry inh: qHTS for inhibitors of binding or entry into cells for Marburg Virus; AID 540276, 2011; Marburg virus pseudotyped entry inhibition, cell reporter; Potency, µM (highest dose often 37.8 µM), for the others: at the highest dose activity change, negative = inhibition, usual class: inhibitors; 300,000 compounds, 1.8% hits; calls by dose curve; tested in HEK293 cells; also: potency is read from the fitted curve at half-maximal effect; % is scaled to controls: 0 for no effect and ±100 for the full control effect
Shiga inhibitor: A qHTS for Small Molecule Inhibitors of Shiga Toxin; Vero cells, Shiga toxin protein synthesis inhibition reporter; inhibition, % at 38.7 µM; 290,000 compounds, 9.2% hits; in the data active = inhibition mostly above about 28%, no sharp cut-off; inactive = mostly below about 43%; also: 0% is about no effect
LASV entry inh: qHTS for Inhibitors of binding or entry into cells for Lassa Virus; 300,000 compounds, 1.2% hits; AID 540256, 2011; Lassa virus pseudotype entry inhibition, cell reporter; Potency, µM (doses to about 37.9 µM), without a hit: at the top dose activity change, negative = inhibition, actives largely listed as inhibitors; calls by dose curve; tested in HEK293 cells; also: potency is read from the fitted curve at half-maximal effect; % is scaled to controls: 0 for no effect and ±100 for the full control effect; nearly all actives have a fitted effect of over 50% in size
CHX counter: Cycloheximide Counterscreen for Small Molecule Inhibitors of Shiga Toxin | cell reporter, cycloheximide protein synthesis inhibition counterscreen | max response, % | 300,000 compounds, 12% hits; in the data active = max response mostly above about 13%, no sharp cut-off; inactive = mostly below about 14%; also: read at 38.3 µM for the half of the compounds with a filed dose; 0% is about no effect
Starred values were filed as active, the others as inactive; ? = inconclusive; . = no result shown; [ ] = remark or other dose.

SMILES	AMA1 RON2 block	Marburg entry inh	Shiga inhibitor	LASV entry inh	CHX counter
COc1ccc(C)cc1NS(=O)(=O)c1ccc2c(c1)CCCN2C(C)=O	.	.	.	-21.5%[46.1 µM]	.
c1ccc2[nH]c(-c3ccnc4ccccc34)nc2c1	-2.4%	6.4%	31.5	9.5%	27.4*
Cc1ccc(-c2csc(=Nc3ccccc3)n2Cc2ccc3c(c2)OCO3)cc1	.	?	.	0.8%[46.1 µM]	.
O=C(CSc1ncccn1)NCc1ccc(Cl)cc1	6.1%	29.7%	73.3*	0.4%	48.8*
Nn1cnc2scc(-c3ccco3)c2c1=O	-4.5%	?	-5.9	-0.9%[46.1 µM]	-3.0
COCc1nc2oc3ccc(C)cc3c(=O)c2cc1C(=O)OC	-29.2%	?	42.4	?	23.1*
CCOC(=O)c1c(C)[nH]c(C=Nc2ccc(OC)cc2)c1O	-3.7%	1.2%	84.4*	?	20.5*
CC(C)(C)c1nc2ccc([N+](=O)[O-])cc2[nH]1	-10.1%	-7.4%[46.1 µM]	20.2	?	-4.5
c1ccc(-c2csc(Nc3ccccn3)n2)cc1	-7.9%	?	81.6*	?	59.9*
O=C(c1cc(-c2ccccc2Cl)nc2ccccc12)N1CCN(c2ccccn2)CC1	-1.2%	.	.	.	.
O=[N+]([O-])CC(=Nc1ccc(F)cc1)N/N=C\c1oc(O)c2ccccc12	.	.	26.3	.	13.4
CCCN(CCC)C(=O)Cn1c(=O)n(-c2cccc(OC)c2)c(=O)c2c3c(sc21)CCCC3	.	?	.	29.4%[46.1 µM]	.
OC1CCCN(CC(O)COc2ccc(-c3ccccc3)cc2)C1 (stereo not given)	-10.9%	?	53.9*	14.4%[46.1 µM]	23.1*
Cc1cccc(N(CC(=O)NCCSCc2ccccc2)S(C)(=O)=O)c1C	2.4%	4.4%[46.1 µM]	-14.4	14.0%	-6.3
CCCOc1ccc(C(=O)N2CCCc3ccccc32)cc1	3.8%	?	19.0	?	14.9*
CCOc1ccccc1C(=O)Nc1nnc(CC)s1	-4.0%	.	24.5*	.	14.1*
C#CCn1cc(Cl)cc(C(=O)Nc2ccccc2)c1=O	5.1%	.	2.5	.	17.3*
CCc1ccc2oc(C(=O)NCc3ccc(S(N)(=O)=O)cc3)c(C)c2c1	5.3%	0.5%[46.1 µM]	17.6	?	0.9
O=C(Nc1cccc(C(=O)NC2CC2)c1)c1ccc(Cl)c(S(=O)(=O)N2CCOCC2)c1	-4.9%	.	.	.	.
C=CC(=O)Nc1sc2c(c1C(N)=O)CCCC2	-2.5%	.	.	.	.
O=C(Nc1ccncc1)c1ccc(-c2ccccc2)cc1	-2.1%	.	121.2*	.	35.6*
CN(C)S(=O)(=O)c1ccc(NC(=S)NC(=O)c2cccs2)cc1	93.1%	-17.9%[46.1 µM]	22.9	20.5%[46.1 µM]	10.8*
O=C(Nc1ccc(N2CCCC2)c(Cl)c1)c1cccs1	-24.2%	?	95.0*	?	71.3*
O=C1NC(=Nc2ccc3ccccc3c2)S/C1=C/c1ccco1	-7.5%	.	26.0	.	18.0
O=C(O)c1cccc(CSc2ncn[nH]2)c1	-10.7%	.	24.5	.	7.6*
SMILES	AMA1 RON2 block	Marburg entry inh	Shiga inhibitor	LASV entry inh	CHX counter
Cc1ccc(C)c(Nc2nn3c(=O)c4ccc(C(=O)NCCc5ccccc5)cc4nc3s2)c1	.	.	.	2.6%[46.1 µM]	.
Cc1cccc(-n2c3nc(=O)[nH]c(=O)c-3cc3c(Cl)cccc32)c1C	.	.	.	-0.9%[46.1 µM]	.
Nc1nnc(-c2ccc(F)cc2)s1	9.1%	0.3%	11.3	-13.7%	10.8
[O-]/[N+](=C\c1ccc(F)cc1)c1ccccc1	-3.4%	?	5.9	5.0%	18.0*
C=CCN(CC=C)C(=O)CCc1nnc(CCc2c[nH]c3ccccc23)o1	-5.3%	1.8%[46.1 µM]	35.2	-20.7%	21.0*
Cc1cnc(C(=O)OCC(=O)c2ccccc2)cn1	-6.7%	-4.7%[46.1 µM]	.	3.3%	.
CN(C)CC(=O)c1ccc(-c2ccccc2)cc1	-7.8%	6.0%	99.3	-2.2%	23.7*
Fc1cccc(Cc2noc(CN3CCCN(C4Cc5ccccc5C4)CC3)n2)c1	3.7%	11.2µM*	46.8	6.9%[46.1 µM]	2.7

Screening data (PubChem BioAssay)
